This is part of a sample that, as a whole, favours compounds with a hit. Of some 83,000 tested, about 20% had one in any assay.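 Step 1: grow cells in 96-well plates. Step 2: add test compound at a single concentration. Step 3: incubate 48 h. Step 4: record percent growth.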 Values without a mark were called inactive. Activity calls are given as the source filed them. Rule for the calls: active = growth percent below 10; inactive = the rest.
The compounds below were run on ACHN renal (assay: NCI-60 one-dose screen, 48 h (100 = growth as untreated, 0 = no growth, -100 = all killed)). Settings: 10 µM unless noted.

SMILES | growth
COc1ccc(C(=O)/C=C/c2cccc(Cl)c2)cc1S(N)(=O)=O | -89.3% (active)
COc1cc(C2CC(c3cc(OC)c(OC)c(OC)c3)=NN2c2ccccc2)ccc1OCc1ccc(C)cc1 (centres undefined) | 99.6%
CCOP(=O)(OCCCl)c1nc(-c2ccc(C)cc2)oc1NCc1ccccc1 (centres undefined) | 80%
Cc1ccccc1[C@H]1C(C(=O)c2ccc(Cl)cc2)C2(N[C@@H]1c1ccccc1)C(=O)Nc1ccccc12 (some centres undefined) | -13.9% (active)
Cc1ccccc1[C@H]1C(C(=O)c2ccc(Cl)cc2)C2(N[C@@H]1c1ccccc1)C(=O)Nc1ccc(Br)cc12 (some centres undefined) | 7.11% (active)
Cc1cc(=O)oc2cc(OCCOc3ccc(/C=C/C(=O)Nc4ccccc4N)cc3)ccc12 | 37.1%
COc1cccc(/C=C/C(=O)c2ccc(OC)c(S(N)(=O)=O)c2)c1 | -40.4% (active)
Cn1cc(NC(=O)c2cc(NC(=O)c3ccc(/C=C/c4ccccc4)cc3)cn2C)cc1C(=O)NCCCN1CCOCC1 | 70.7%
CN1CCN(Cc2ccc(C(=O)Nc3cccc(C#Cc4cccc5[nH]nc(N)c45)c3)cc2C(F)(F)F)CC1 | -98.3% (active)
CCCn1cc(-c2nc(Nc3ccc(C(=O)NCCCCNc4cccc5c4C(=O)N(C4CCC(=O)NC4=O)C5=O)cc3)nc3[nH]ccc23)cn1 (centres undefined) | 75.7%
COc1c(F)ccc(C(=O)Nc2ccc3nc(NC(=O)C4CCCN(S(=O)(=O)c5ccc(C(F)(F)F)cc5)C4)sc3c2)c1F (centres undefined) | 72.3%
Cn1nc(C(F)(F)F)cc1-c1cc(Cl)c(COc2ccc(Cl)cc2)c(-c2ccc(Cl)c(C(F)(F)F)c2)c1O | -5.03% (active)
COc1ccc(C(=O)/C=C/c2ccccc2Br)cc1S(N)(=O)=O | -97% (active)
COc1ccc2c(c1)c(/C=N/Nc1ccc3ccccc3n1)cn2C | -85.4% (active)
COc1c(F)ccc(C(=O)Nc2ccc3nc(NC(=O)C4CCCN(S(=O)(=O)c5ccc(Br)c(F)c5)C4)sc3c2)c1F (centres undefined) | 81.5%
COc1cc(OC)cc(-c2cc3ccc(N(C)C)cc3c(=O)[nH]2)c1 | 31.2%
Clc1cccc(-c2ccc(OCCCN3CCN(c4ccncc4)CC3)cc2)c1 | 49.4%
CC12CC[C@@H]3[C@]4(C)COC(c5cn[nH]c5-c5ccc(Br)cc5)O[C@@H]4CC[C@@]3(C)[C@@H]1CC(C1=CCOC1=O)O2 (some centres undefined) | 47%
CC12CC[C@@H]3[C@]4(C)COC(c5cn[nH]c5-c5cccc(Cl)c5)O[C@@H]4CC[C@@]3(C)[C@@H]1CC(C1=CCOC1=O)O2 (some centres undefined) | 31.3%
CCCSc1nc(Nc2ccc(S(N)(=O)=O)cc2)c(C#N)c(-c2ccc(Cl)cc2)n1 | -66.8% (active)
COc1ccc(-c2nc3ccc(C(=O)NN4C(=O)c5ccc([N+](=O)[O-])cc5C4=O)cc3[nH]2)cc1 | 98.4%
C=C1CC[C@@H]2[C@]3(C)COC(c4cn[nH]c4-c4ccc(Br)cc4)O[C@@H]3CC[C@@]2(C)[C@@H]1C/C=C1/C(=O)OCC1O (some centres undefined) | -100% (active)
Cc1cnc(C(=O)NNc2nc3cc(F)ccc3n3c(C(=O)N4CC5CC(C4)N5)ccc23)cn1 | 15.6%
CCCSc1nc(Nc2ccc(S(N)(=O)=O)cc2)c(C#N)c(-c2cc(OC)c(OC)c(OC)c2)n1 | 11.8%
C=C1CCC2C3(C)COC(c4ccccc4)OC3CCC2(C)C1CC(NCc1ccccc1)C1=CCOC1=O (centres undefined) | 86.4%
C=C1CC[C@@H]2[C@]3(C)COC(c4ccccc4)O[C@@H]3CC[C@@]2(C)[C@@H]1C/C=C1/C(=O)OCC1OC(C)=O (some centres undefined) | -100% (active)

What follows are compounds tested on CAKI-1 renal in the same assay as above. Settings: 10 µM unless noted.

SMILES | growth
O=C(COc1ccc(NC(=O)Nc2ccc(Cl)cc2)cc1)N/N=C/c1ccccc1 | -89.6% (active)
COc1cc(/C=C/C(=O)c2ccccc2)ccc1Oc1nc(Nc2ccc(F)cc2)nc(N(C)C)n1 | 37.5%
CN(C)CCCNC(=O)c1cc(NC(=O)c2cc(NC(=O)c3ccc(/C=C/c4ccccc4)cc3)cn2C)cn1C | 34.7%
COc1ccc(C(=O)/C=C/c2ccc(Oc3nc(Nc4ccc(F)cc4)nc(N(C)C)n3)c(OC)c2)cc1 | 49%
CN(C)CCOc1ccc(C(=O)C2[C@H](c3ccc(Cl)cc3)[C@@H](c3ccccc3)NC23C(=O)Nc2ccc(Br)cc23)cc1 (some centres undefined) | 18.5%
COc1ccc(-c2ccc(SCC(=O)NCCc3ccc(S(N)(=O)=O)cc3)nn2)cc1 | 90.6%
Cc1nc(Nc2ncc(C(=O)Nc3c(C)cccc3Cl)s2)cc(N2CCN(CCCNC(=O)COc3ccc(C4CCC(=O)NC4=O)cc3)CC2)n1 (centres undefined) | -30.7% (active)
C=C1CCC2C3(C)COC(c4ccc(F)cc4)OC3CCC2(C)C1C/C=C1/C(=O)OCC1O (centres undefined) | -5.17% (active)
O=c1onc(-c2cc3ccccc3nc2Cl)n1-c1cccc2ccccc12 | 29.1%
O=C1NC(=O)/C(=C/c2ccccc2OCc2cc3ccccc3nc2Cl)S1 | 82.3%
O=C(COc1ccc(NC(=O)Nc2ccc(Cl)c(Cl)c2)cc1)N=Nc1c(O)[nH]c2ccc(Br)cc12 | 0.251% (active)
COc1cccc(/C=C/c2nc3ccccc3c(=O)n2CC(=O)Nc2ccc(Cl)cc2)c1 | 60.5%
COc1ccc(C(=O)/C=C/c2cccc(Cl)c2)cc1S(N)(=O)=O | -9.94% (active)
COc1cc(C2CC(c3cc(OC)c(OC)c(OC)c3)=NN2c2ccccc2)ccc1OCc1ccc(C)cc1 (centres undefined) | 77.8%
CCOP(=O)(OCCCl)c1nc(-c2ccc(C)cc2)oc1NCc1ccccc1 (centres undefined) | 49.5%
Cc1ccccc1[C@H]1C(C(=O)c2ccc(Cl)cc2)C2(N[C@@H]1c1ccccc1)C(=O)Nc1ccccc12 (some centres undefined) | 3.96% (active)
Cc1ccccc1[C@H]1C(C(=O)c2ccc(Cl)cc2)C2(N[C@@H]1c1ccccc1)C(=O)Nc1ccc(Br)cc12 (some centres undefined) | 23%
Cc1cc(=O)oc2cc(OCCOc3ccc(/C=C/C(=O)Nc4ccccc4N)cc3)ccc12 | 30.7%
COc1cccc(/C=C/C(=O)c2ccc(OC)c(S(N)(=O)=O)c2)c1 | 26.5%

SMILES | growth
Cn1cc(NC(=O)c2cc(NC(=O)c3ccc(/C=C/c4ccccc4)cc3)cn2C)cc1C(=O)NCCCN1CCOCC1 | 55.6%
CN1CCN(Cc2ccc(C(=O)Nc3cccc(C#Cc4cccc5[nH]nc(N)c45)c3)cc2C(F)(F)F)CC1 | -88.5% (active)
CCCn1cc(-c2nc(Nc3ccc(C(=O)NCCCCNc4cccc5c4C(=O)N(C4CCC(=O)NC4=O)C5=O)cc3)nc3[nH]ccc23)cn1 (centres undefined) | 27.3%
COc1c(F)ccc(C(=O)Nc2ccc3nc(NC(=O)C4CCCN(S(=O)(=O)c5ccc(C(F)(F)F)cc5)C4)sc3c2)c1F (centres undefined) | 61.2%
Cn1nc(C(F)(F)F)cc1-c1cc(Cl)c(COc2ccc(Cl)cc2)c(-c2ccc(Cl)c(C(F)(F)F)c2)c1O | -15.9% (active)
COc1ccc(C(=O)/C=C/c2ccccc2Br)cc1S(N)(=O)=O | 11.8%
COc1ccc2c(c1)c(/C=N/Nc1ccc3ccccc3n1)cn2C | -45.4% (active)
COc1c(F)ccc(C(=O)Nc2ccc3nc(NC(=O)C4CCCN(S(=O)(=O)c5ccc(Br)c(F)c5)C4)sc3c2)c1F (centres undefined) | 72.7%
COc1cc(OC)cc(-c2cc3ccc(N(C)C)cc3c(=O)[nH]2)c1 | 34.2%
Clc1cccc(-c2ccc(OCCCN3CCN(c4ccncc4)CC3)cc2)c1 | 5.23% (active)
CC12CC[C@@H]3[C@]4(C)COC(c5cn[nH]c5-c5ccc(Br)cc5)O[C@@H]4CC[C@@]3(C)[C@@H]1CC(C1=CCOC1=O)O2 (some centres undefined) | 43.3%
CC12CC[C@@H]3[C@]4(C)COC(c5cn[nH]c5-c5cccc(Cl)c5)O[C@@H]4CC[C@@]3(C)[C@@H]1CC(C1=CCOC1=O)O2 (some centres undefined) | 45.6%
CCCSc1nc(Nc2ccc(S(N)(=O)=O)cc2)c(C#N)c(-c2ccc(Cl)cc2)n1 | -54.5% (active)
COc1ccc(-c2nc3ccc(C(=O)NN4C(=O)c5ccc([N+](=O)[O-])cc5C4=O)cc3[nH]2)cc1 | 92.6%
C=C1CC[C@@H]2[C@]3(C)COC(c4cn[nH]c4-c4ccc(Br)cc4)O[C@@H]3CC[C@@]2(C)[C@@H]1C/C=C1/C(=O)OCC1O (some centres undefined) | -40.9% (active)
Cc1cnc(C(=O)NNc2nc3cc(F)ccc3n3c(C(=O)N4CC5CC(C4)N5)ccc23)cn1 | 23.1%
CCCSc1nc(Nc2ccc(S(N)(=O)=O)cc2)c(C#N)c(-c2cc(OC)c(OC)c(OC)c2)n1 | 25.6%
C=C1CCC2C3(C)COC(c4ccccc4)OC3CCC2(C)C1CC(NCc1ccccc1)C1=CCOC1=O (centres undefined) | 58.1%
C=C1CC[C@@H]2[C@]3(C)COC(c4ccccc4)O[C@@H]3CC[C@@]2(C)[C@@H]1C/C=C1/C(=O)OCC1OC(C)=O (some centres undefined) | 20.6%

Source: PubChem BioAssay (NCI)
